Source: PubChem BioAssay (Tox21)
Results filed as inconclusive are left out. Calls of active or inactive are those of the source. Calls follow the shape of the dose curve; as a rule, active = well fitted curve in the direction sought with a large enough effect in the repeat runs; inconclusive = weak or mixed curves; inactive = no such curve, though single readings can be large; an effect the other way counts as inactive or inconclusive.

Experiments:
[1] = qHTS RealTime-Glo MT Cell Viability Assay in HEK293 cells - 16 hour (AID 1224872); also: nearly all actives have a fitted effect of over 50% in size; also: potency is read from the fitted curve at half-maximal effect; as to activity change, negative = cytotoxicity: top concentration of the series differs between compounds
Outline: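 Quantitative high-throughput screen of the Tox21 10K library in HEK293: cells and RealTime-Glo reagents plated together, compound added at 5 h, luminescence monitored through 40 h at 37 C.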

[2] = qHTS RealTime-Glo MT Cell Viability Assay in HepG2 cells - 8 hour (AID 1224873); also: nearly all actives have a fitted effect of over 55% in size
Outline: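 HepG2 cells (600/well) mixed with RealTime-Glo MT reagent, settled 5 h at 37 C/5% CO2 before compound addition. Nonlytic NanoLuc luminescence from viable-cell prosubstrate reduction read repeatedly during 40 h treatment at 37 C.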

[3] = A CellTox Green Cytotoxicity Assay to monitor cytotoxicity in HEK293 cells - 24 hour (AID 1224875); also: nearly all actives have a fitted effect of over 45% in size; also: potency is read from the fitted curve at half-maximal effect; as to activity change: series mostly up to about 77 µM
Outline: (§1)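 Real-time, in one plate: 600 HEK293 cells/well with dead-cell DNA dye, pinned compound after 5 h, 37 C incubation over 40 h; viable cells give no appreciable fluorescence.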

[4] = A CellTox Green Cytotoxicity Assay to monitor cytotoxicity in HepG2 cells - 16 hour (AID 1224876); also: nearly all actives have a fitted effect of over 45% in size; also: potency is read from the fitted curve at half-maximal effect
Outline: (§2)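 Cytotoxicity was tracked as dead-cell DNA fluorescence in HepG2 cells treated with test compounds at 37 C; each time-point value comes from one kinetic series spanning 0, 8, 16, 24, 32 and 40 h.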

[5] = qHTS RealTime-Glo MT Cell Viability Assay in HepG2 cells - 32 hour (AID 1224877); also: nearly all actives have a fitted effect of over 55% in size; also: potency is read from the fitted curve at half-maximal effect
Outline: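 Compound treatment began 5 h after plating HepG2 cells (600/well) with NanoLuc luciferase and prosubstrate. Plates stayed at 37 C for 40 h; luminescence was captured at six time points, 0 h through 40 h.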

[6] = A CellTox Green Cytotoxicity Assay to monitor cytotoxicity in HepG2 cells - 24 hour (AID 1224878); also: nearly all actives have a fitted effect of over 45% in size; also: potency is read from the fitted curve at half-maximal effect
Outline: as §2

[7] = A CellTox Green Cytotoxicity Assay to monitor cytotoxicity in HepG2 cells - 40 hour (AID 1224879); also: nearly all actives have a fitted effect of over 40% in size; also: potency is read from the fitted curve at half-maximal effect
Outline: as §2

[8] = qHTS RealTime-Glo MT Cell Viability Assay in HEK293 cells - 0 hour (AID 1224880); also: top concentration of the series differs between compounds; nearly all actives have a fitted effect of over 45% in size
Outline: (§3)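 Kinetic, non-lysing viability readout. Seed HEK293 (600/well) with reagent, incubate 5 h at 37 C/5% CO2, pin 23 nL compound in DMSO, incubate at 37 C, read luminescence at 0, 8, 16, 24, 32, 40 h.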

[9] = A CellTox Green Cytotoxicity Assay to monitor cytotoxicity in HEK293 cells - 32 hour (AID 1224881); also: nearly all actives have a fitted effect of over 40% in size; also: potency is read from the fitted curve at half-maximal effect
Outline: as §1

[10] = qHTS RealTime-Glo MT Cell Viability Assay in HEK293 cells - 40 hour (AID 1224874); conditions: RealTime-Glo luminescence; max response: hits give low values; also: nearly all actives have a fitted effect of over 50% in size; also: potency is read from the fitted curve at half-maximal effect
Outline: as §3
% is scaled to controls: 0 for no effect and ±100 for the full control effect.

O=C1C=CCCC1
inactive: Potency [1] | outcome [2] | Potency [3] | Potency [4] | Potency [5] | Potency [6] | Potency [7] | Potency [8] | Potency [9]

C=Cc1ccc(C=C)cc1
inactive: Potency [1] | outcome [2] | Potency [3] | Potency [4] | Potency [5] | Potency [6] | Potency [7] | Potency [8] | Potency [9]

CC1(C)CC(=O)CC(C)(C)N1
inactive: Potency [1] | outcome [2] | Potency [3] | Potency [4] | Potency [5] | Potency [7] | Potency [8] | Potency [9]

c1ccc(CCNc2nc(-c3ccccc3)cs2)cc1
inactive: Potency [1] | outcome [2] | Potency [5] | Potency [7] | Potency [8]

O=C(N[C@@H](Cc1ccccc1)[C@@H](O)C(=O)N1C[C@@H](O)[C@@H](O)C1)c1cc2cc(Cl)ccc2[nH]1
inactive: Potency [1] | outcome [2] | Potency [3] | Potency [5] | Potency [9]

O=C1c2ccccc2C(=O)C1c1ccc2ccccc2n1
inactive: outcome [2] | Potency [4] | Potency [5] | Potency [6] | Potency [7] | Potency [8]

COc1ccc(/C=C/c2cc(OC)cc(=O)o2)cc1
inactive: outcome [2] | Potency [3] | Potency [4] | Potency [5] | Potency [6] | Potency [7] | Potency [8] | Potency [9]
active: Potency [10] 8.92 µM

C/C=C1\[C@H]2C=C(C)C[C@]1(N)c1ccc(=O)[nH]c1C2
inactive: Potency [1] | outcome [2] | Potency [3] | Potency [4] | Potency [5] | Potency [7] | Potency [8] | Potency [9]

COC(=O)C(C)(C)C
inactive: outcome [2] | max response [10] -22.6% | Potency [3] | Potency [4] | Potency [5] | Potency [6] | Potency [7] | Potency [8] | Potency [9]

Cc1ccc(NC(=O)c2ccc(CN3CCN(C)CC3)cc2)cc1Nc1nccc(-c2cccnc2)n1
inactive: outcome [2] | Potency [3] | Potency [4] | Potency [5] | Potency [6] | Potency [8] | Potency [9]
active: Potency [10] 21.3 µM

O=C(OCCCCCOC(=O)c1ccccc1)c1ccccc1
inactive: outcome [2] | Potency [3] | Potency [4] | Potency [5] | Potency [6] | Potency [7] | Potency [8] | Potency [9]

CC1=CC(=C(c2ccc(N)cc2)c2ccc(N)cc2)C=CC1=N
inactive: viability change, negative = cytotoxic [2] 2.31% [at 6.97 µM] | activity change [3] -0.584% [at 6.97 µM, hits give high values] | cytotoxicity increase [4] 1.38% [at 6.97 µM] | activity change, negative = cytotoxic [5] -1.73% [at 6.97 µM] | cytotoxicity [6] 0.887% [at 6.97 µM] | cytotoxicity increase [7] 5.34% [at 6.97 µM] | activity change, negative = cytotoxicity [8] 12.8% [at 6.97 µM]

CC(C)CC(C)(C)C
inactive: outcome [2] | max response [10] -17.8% | Potency [4] | Potency [5] | Potency [6] | Potency [7]

NC(=O)c1ccccc1C(N)=O
active: Potency [10] 31 µM | Potency [3] 49.2 µM | Potency [4] 55.2 µM | Potency [6] 55.2 µM | Potency [7] 49.2 µM | Potency [9] 49.2 µM
inactive: outcome [2] | Potency [5] | Potency [8]

O=c1c2ccccc2oc2ccccc12
inactive: outcome [2] | Potency [3] | Potency [4] | Potency [5] | Potency [6] | Potency [7] | Potency [8]

O=C(Nc1ccc2c(c1)Cc1ccccc1-2)C(F)(F)F
inactive: outcome [2] | Potency [3] | Potency [4] | Potency [5] | Potency [6] | Potency [7] | Potency [8] | Potency [9]

Nc1ccc(-c2ccc(F)cc2)cc1
inactive: outcome [2] | max response [10] -22.4% | Potency [3] | Potency [4] | Potency [5] | Potency [6] | Potency [7] | Potency [8] | Potency [9]

CC1=C(C)C(=O)C(CCCCC#CCCCC#CCO)=C(C)C1=O
inactive: Potency [3] | Potency [4] | Potency [6] | Potency [7] | Potency [8] | Potency [9]
active: Potency [1] 0.601 µM | Potency [10] 0.674 µM

O=C(OCCN1CCOCC1)c1cccnc1Nc1cccc(C(F)(F)F)c1
inactive: outcome [2] | Potency [3] | Potency [4] | Potency [5] | Potency [6] | Potency [7] | Potency [9]

CC(C)C[C@H](NC(=O)[C@H](Cc1ccccc1)NC(=O)c1cnccn1)B(O)O
inactive: outcome [2] | Potency [3] | Potency [8]
active: Potency [10] 0.0239 µM | Potency [4] 13.4 µM | Potency [5] 0.0301 µM | Potency [6] 0.0952 µM | Potency [7] 0.0151 µM | Potency [9] 0.19 µM

CCCCOC(=O)C(C)Oc1ccc(Oc2ccc(C(F)(F)F)cn2)cc1 (configuration not stated)
inactive: outcome [2] | max response [10] -1.23% | Potency [3] | Potency [4] | Potency [5] | Potency [6] | Potency [7] | Potency [8] | Potency [9]

C=CC(=O)NC(C)(C)C
inactive: Potency [1] | outcome [2] | Potency [3] | Potency [4] | Potency [5] | Potency [7] | Potency [8] | Potency [9]

COc1ccc(C(=O)c2ccc(C)cc2)c(O)c1
inactive: outcome [2] | Potency [3] | Potency [4] | Potency [5] | Potency [6] | Potency [7] | Potency [8] | Potency [9]

CCCCCCOC(=O)c1ccccc1
inactive: Potency [1] | outcome [2] | Potency [3] | Potency [4] | Potency [5] | Potency [7] | Potency [9]

O=C(O)c1c2ccccc2cc2ccccc12
inactive: outcome [2] | Potency [3] | Potency [4] | Potency [5] | Potency [7]

CCN(CCCCOC(=O)c1ccc(OC)c(OC)c1)C(C)Cc1ccc(OC)cc1 (configuration not stated)
inactive: outcome [2] | Potency [3] | Potency [4] | Potency [5] | Potency [8] | Potency [9]

O=C(c1ccc(Cl)cc1)c1ccc(Cl)cc1
inactive: Potency [1] | outcome [2] | Potency [3] | Potency [4] | Potency [5] | Potency [8] | Potency [9]

Clc1cccc(C(c2ccc3nc[nH]c3c2)n2ccnc2)c1 (configuration not stated)
inactive: outcome [2] | max response [10] -17.1% | Potency [3] | Potency [4] | Potency [5] | Potency [7] | Potency [8] | Potency [9]
